These results are taken from PubChem BioAssay AID1159506 (National Center for Advancing Translational Sciences (NCATS), 2015).

In all, about 59,000 sequences were measured (the read-out: median about -0.00055, lowest 2% from about -2 on). The sample as a whole holds a higher share of the lowest values than the screen did.

The assay in a line: Identification of proteins required for the processing of the EWS-FLI1 nascent transcript.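 Note: robust z of luciferase light less the median z of siRNAs with the same seed.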 To be noted: TC32 Ewing sarcoma NR0B1-luc vs CMV-luc (EWS-FLI1 target promoter against control promoter), 48 h; screened at 20 nM (by protocol). The procedure, abridged: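 TC32 Ewing sarcoma cells carrying NR0B1-promoter or CMV-promoter luciferase reporters were reverse-transfected with single siRNAs at 20 nM, three per gene genome-wide. Luminescence was read after 48 h and normalized to non-targeting controls.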
The sequence UUACUUAGAGGAGAUACCA against IGFBP7 displayed a seed-corrected z-score of -0.294. Under UGUAGCUGAAGAAUAUUCC against ZBTB24 stands -2.4; under AAACGGUACAGAGCGCUGC against C1orf233, -1.64; under UAUAGGCCUGCUGAGAUCG against GALT, 0.826. Under UUGCGAUGGAAAGACAUGU against CD5 stands 0.451. For the sequence UUUCCGAUAGAUUGACUGC against SMPX, the seed-corrected z-score is 0.0624. On to UCCACUUAAACACUCCUCC against DCLRE1C, for which the seed-corrected z-score was -2.25.

UAACAUACUGGUCCCAUUG against PCTP had a seed-corrected z-score of -1.08. Under AAGCUUUUCGUAGUCCUCA against NMRAL1 stands 0.164; under UAUACAAUGAGGCAGCUGA against ISCA1P1, 0.235; under AUAGCUGCAGGAUCUAAGC against POLR3A, -3.95. In the case of AUUGUAACCAGUCACGUAC against FLRT3 it was 0.235. Under UUUGGUGCUUAGUUUGUUC against LOC642262 stands -2.38; under UAAGCACACACAAUGGUAC against DLK2, 0.0903; under UCACUUGAUAACAAUCUCC against ZCWPW2, -0.645. Turning to UUAAACUUCACGUUGUCCU against RPL38, the seed-corrected z-score is -2.01. Take UUGUUAACCAAGACAACGC against SNAPIN: the seed-corrected z-score was determined as 0.13. Under UUCAUACUCAGGCAUAUCC against SEC23A stands -0.651; under UUAUUUAUGUAGUUCAGGA against IZUMO4, -1.87; under UAGCGAUUGUGAAUCUUGC against RNF19A, -0.443. Sequence UUCAGGGCAUUUAAAGGGC against ZNF629 showed a seed-corrected z-score of -0.898. In the case of UCUCUUUUAGGUGGUUUGG against RNPS1P1 it was -2.12; in that of UCUAAUACAAGGUUCAUAU against SNRPEP2, -2.56. Under UAUAGGAGCUCUAGGAUCU against CSTF2T stands -0.439; under UCACUGUAUCUAAUAAAGC against FRG1JP, -0.744; under UUAUGUAUCAUACAAAAGU against YPEL4, 1.55. In turn, UACCACAUUACACUCGUCU against NPM3 came in with a seed-corrected z-score of 0.156. Sequence UUCCUUGACAAGCAUAACC against CARNMT1 returned a seed-corrected z-score of -0.155. The sequence UUUGCUCCCUUCACUCUGC against DVL1 displayed a seed-corrected z-score of 0.689. In the case of UUGUAUCCAAAGAUGAUUC against PLXDC2 it was -0.0677; in that of UUCUCGUUGAUGCGGCUCC against ASB1, -2.16. In turn, AACCGUGUAACCAUAGCUC against GABRQ gave a seed-corrected z-score of 0.126.

The sequence UUAUCUAUAACAGAGUAUG against DCBLD2 displayed a seed-corrected z-score of 0.479. In turn, UUCCGUAAGACUGACACUC against REG4 showed a seed-corrected z-score of -15.5. Under UGAAAUAUCUCCAGGAUCU against EFCAB12 stands 0.249; under AAACCUGCUAUAUCACUCC against ATAD1, 0.174.

As for UAACUAGUUUUCUUGUCCC against CARD6, the seed-corrected z-score stood at 0.329. In the case of UCACAAACCACGUUACACG against PABPC3 it was -0.495.

In turn, AGCAUUGUAAGUGACGUGC against KCNN2 came in with a seed-corrected z-score of -2.24. In the case of AUGGAGACAAGUUACCUGU against DCX it was -1.34; in that of UUCAAUUCUACUGAUCAUC against CSNK1A1, 0.146; in that of UUUCGUAACCCUUCUGGGC against GNPTAB, 0.263. Under UUCGUUUCGUCUCUUCUAG against ESCO1 stands 1.44. AAUGUGCUUAGCGCAGGUG against LINC01530 displayed a seed-corrected z-score of 0.0903. In the case of AGCCUUAGACGUGCAGUUG against RPL36AP31 it was -2.33. In the case of UCUGUUUCUCGCGCACUCG against COX7A1 it was 0.0308; in that of UGAGUACCGUGAUAAAUGC against TAS1R2, 0.56; in that of UAAACCUCCACCUAAGAGC against ELP4, 0.275. In the case of UAAGAAAAUAGGGAGGCCG against H1F0 it was 0.96; in that of UUUCUUCCCAGGUGUCUUG against PTHLH, -2.12. In the case of UUUGGGUCAACGGUGAGGU against KIAA2012, the seed-corrected z-score is 0.316. Under UUACGAAUGGGCAAAAUUG against ZCWPW1 stands -0.169; under UUGGUGUCCGGAGAGGUGU against IRF3, -0.0987; under UCUGGAAUAACGGUGCAGC against C15orf62, -1.54. Under AAUGUUGUCAUAGCCGAUG against PSTPIP2 stands -0.92; under AAUCUUCCCAUUCUCGUCC against NAA10, 0.136; under CAUGGUCUCAGUCAGCAUG against CBY3, -2.21. Take UGAUCUAUCUUAGUCGCUC against POLQ: the seed-corrected z-score is -0.0262. In turn, UCCCUAACAAAGCAUGUAC against ISL1 came in with a seed-corrected z-score of -0.138. UAAGAAAUGACGUGUGCUG against PTGDR2 had a seed-corrected z-score of 0.0522. As to UUUGGAACUGGUCAUGUGU against RPL29P30, the seed-corrected z-score is -3.1. In the case of UAGAAAUCUACAAUCUUGU against NR2C2AP it was -0.785; in that of UUGAGUGAGAAGAUCAGUG against PAH, -0.365. The sequence UCCAGUUCCAGAACUAUCU against HES2 displayed a seed-corrected z-score of 0.537.

AGAAGAUGAAUCACAGAGC against BAGE4 had a seed-corrected z-score of -0.377. UUUGUUCCAGGGAUGUACU against CYCS registered a seed-corrected z-score of 0.577.
